Z-AUC data for 31 molecules are collected here from PubChem BioAssay (NCATS).

The structures appear in SMILES notation.

The experiment can be described thus: qHTS drug screen for cell cycle checkpoint inhibitors in PARPi-resistant BRCA-mutant ovarian cancer cell lines. (AID 1963452). The conditions noted are these: PEO1/OlaR viability, CellTiter-Glo luminescence, 96 h; measured here: PEO1 parental Z-AUC; stronger effect = lower value. An outline of the steps: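 PEO1, PEO4 and PEO1/OlaR ovarian cancer cells, 600 per well, exposed 96 h at 37C to a dilution series. Viability read by CellTiter-Glo luminescence, normalized to DMSO and empty wells; activity summarized as Z-AUC.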
Take `S=P(N1CC1)(N1CC1)N1CC1`: the Z-AUC was 1.48.

As for `COc1cc([C@@H]2c3cc4c(cc3[C@H](O)[C@H]3COC(=O)[C@H]23)OCO4)cc(OC)c1OC`, the Z-AUC is -1.81.

For `COc1ccc(-c2ccc3cc(C(=O)O)ccc3c2)cc1C12CC3CC(CC(C3)C1)C2`, the Z-AUC was -0.0792. For the molecule `COC(=O)Nc1nc2ccc(C(=O)c3ccccc3)cc2[nH]1`, the Z-AUC was -1.51.

In the case of `COc1ccc2cc3[n+](cc2c1OC)CCc1cc2c(cc1-3)OCO2`, the Z-AUC is -0.712.

For the molecule `CNNCc1ccc(C(=O)NC(C)C)cc1`, the Z-AUC was determined as 0.747.

On to `N=C(N)c1ccc(OCCCCCOc2ccc(C(=N)N)cc2)cc1`, for which the Z-AUC is -0.0701.

As to `Oc1c(Cl)cc(Cl)c2cccnc12`, the Z-AUC was -0.0999. With `CCc1cc(C(N)=S)ccn1`, the Z-AUC was -0.0543.

On to `COc1cc2c(Nc3ccc(Br)cc3F)ncnc2cc1OCC1CCN(C)CC1`, for which the Z-AUC was 0.081.

Regarding `COC(=O)Nc1nc2ccc(Sc3ccccc3)cc2[nH]1`, the Z-AUC is -0.935.

As for `C1CCC(C(CC2CCCCN2)C2CCCCC2)CC1` (stereo unspecified), the Z-AUC is -0.095. As for `CC(C)Cn1cnc2c(N)nc3ccccc3c21`, the figure is -0.536. For the molecule `CCCc1nc(C)c2c(=O)[nH]c(-c3cc(S(=O)(=O)N4CCN(CC)CC4)ccc3OCC)nn12`, the Z-AUC turned out to be 0.477. As to `CC(C)(Sc1cc(C(C)(C)C)c(O)c(C(C)(C)C)c1)Sc1cc(C(C)(C)C)c(O)c(C(C)(C)C)c1`, the Z-AUC came to 1.36. For the molecule `COc1cc(NCc2ccc3nc(N)nc(N)c3c2C)cc(OC)c1OC`, the Z-AUC is 0.153. As to `CCCCOc1ccc(CC(=O)NO)cc1`, the Z-AUC was -0.714. `Cc1nnc(NS(=O)(=O)c2ccc(N)cc2)s1`: the Z-AUC amounted to 0.997. In the case of `Nc1nc(N)c2nc(CNc3ccc(C(=O)NC(CCC(=O)O)C(=O)O)cc3)cnc2n1` (stereo unspecified), the Z-AUC was 0.192. In the case of `CC(C)(C)C(=O)OCOP(=O)(COCCn1cnc2c(N)ncnc21)OCOC(=O)C(C)(C)C`, the Z-AUC is 0.013.

Regarding `CCOC(=O)[C@H](CCc1ccccc1)N[C@H]1CS[C@H](c2cccs2)CN(CC(=O)O)C1=O`, the Z-AUC was -0.787. As for `CNC(=O)c1cc(Oc2ccc(NC(=O)Nc3ccc(Cl)c(C(F)(F)F)c3)cc2)ccn1`, the figure is 0.309; as for `CCCCCCNC(=O)n1cc(F)c(=O)[nH]c1=O`, 0.601; as for `CCc1c2c(nc3ccc(OC(=O)N4CCC(N5CCCCC5)CC4)cc13)-c1cc3c(c(=O)n1C2)COC(=O)[C@]3(O)CC`, -2.61. In the case of `CC(C)NCC(O)c1ccc(NS(C)(=O)=O)cc1` (stereo unspecified), the Z-AUC worked out at 1.13. Regarding `CC(C)OC(=O)C(C(=O)OC(C)C)=C1SC=CS1`, the Z-AUC came to 0.837. On to `CC[C@H](C)C(=O)O[C@H]1C[C@@H](C)C=C2C=C[C@H](C)[C@H](CC[C@@H]3C[C@@H](O)CC(=O)O3)[C@H]21`, for which the Z-AUC is 1.47. As for `O=c1cc(O)c(Cl)c[nH]1`, the figure is 1.19; as for `CC(=O)Oc1ccccc1C(=O)Nc1ncc([N+](=O)[O-])s1`, 0.864; as for `COc1ccc(C(=O)CC(=O)c2ccc(C(C)(C)C)cc2)cc1`, 0.772.

Consider `CNC1CCCN(c2c(F)cc3c(=O)c(C(=O)O)cn(C4CC4)c3c2OC)C1` (stereo unspecified), for which the Z-AUC was 1.15.
